From PubChem BioAssay
HEK293 viab = reduces viability of HEK-293 SNCA reporter cells. AID 1671193. 150,000 compounds, 0.12% hits. HEK-293-SNCA-luc viability, GF-AFC fluorescence, 24 h. Potency, µM (series often up to 57.1 µM), for inactives: top-dose activity change, negative = cytotoxicity, hits mostly cytotoxic;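 further: potency means the concentration at half of the fitted maximal effect; 0% = DMSO-treated cells and -100% = medium-only wells without cells; nearly all actives have a fitted effect of over 30% in size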
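HEK-293-SNCA-luc cells (1500/well) plated 24 h, then exposed 24 h to a dilution series; GF-AFC added 30 min at 37C, fluorescence 405/540 nm; normalised to medium-only and DMSO wells, Hill fit.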
SNCA expr inhib = reduces expression of the alpha-synuclein gene. Potency, µM (series often up to 57.2 µM), inactives show at the highest dose activity change, negative = inhibition, hits mostly inhibitors. 140,000 compounds, 0.17% hits. AID 1671194. HEK-293 SNCA-luciferase knock-in, luminescence, 24 h;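 further: potency means the concentration at half of the fitted maximal effect; plate controls were DMSO cells for no effect and cell-free wells for full effect; nearly all actives have a fitted effect of over 45% in size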
IP6K1 inh = blocks human inositol hexakisphosphate kinase 1 | IP6K1 kinase, ADP-Glo luminescence, 2 h; active compounds read low | activity change, % (series mostly up to about 58 µM) | 140,000 compounds, 0.81% hits; in the data active means activity change below about -25%; further: on the % scale 0 is the no-effect control and ±100 the full control effect
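ADP-Glo luminescence measures ADP made by human IP6K1 during a 2 h RT reaction with ATP/IP6 (mix at 1.3 mM/130 uM); top library doses 57.5 and 19.1 uM final.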
KDM5B inh = inhibitors of human KDM5B histone demethylase | Potency, µM (top dose mostly 57.7 µM), hits mostly inhibitors | KDM5B demethylase, FDH-coupled NADH fluorescence (FDH is formaldehyde dehydrogenase) | Q9UGL1 | AID 1347165 | 220,000 compounds, 2.6% hits; further: potency means the concentration at half of the fitted maximal effect; 0% is about no effect; nearly all actives have a fitted effect of over 70% in size
Target sequence (Q9UGL1 whole entry, looked up): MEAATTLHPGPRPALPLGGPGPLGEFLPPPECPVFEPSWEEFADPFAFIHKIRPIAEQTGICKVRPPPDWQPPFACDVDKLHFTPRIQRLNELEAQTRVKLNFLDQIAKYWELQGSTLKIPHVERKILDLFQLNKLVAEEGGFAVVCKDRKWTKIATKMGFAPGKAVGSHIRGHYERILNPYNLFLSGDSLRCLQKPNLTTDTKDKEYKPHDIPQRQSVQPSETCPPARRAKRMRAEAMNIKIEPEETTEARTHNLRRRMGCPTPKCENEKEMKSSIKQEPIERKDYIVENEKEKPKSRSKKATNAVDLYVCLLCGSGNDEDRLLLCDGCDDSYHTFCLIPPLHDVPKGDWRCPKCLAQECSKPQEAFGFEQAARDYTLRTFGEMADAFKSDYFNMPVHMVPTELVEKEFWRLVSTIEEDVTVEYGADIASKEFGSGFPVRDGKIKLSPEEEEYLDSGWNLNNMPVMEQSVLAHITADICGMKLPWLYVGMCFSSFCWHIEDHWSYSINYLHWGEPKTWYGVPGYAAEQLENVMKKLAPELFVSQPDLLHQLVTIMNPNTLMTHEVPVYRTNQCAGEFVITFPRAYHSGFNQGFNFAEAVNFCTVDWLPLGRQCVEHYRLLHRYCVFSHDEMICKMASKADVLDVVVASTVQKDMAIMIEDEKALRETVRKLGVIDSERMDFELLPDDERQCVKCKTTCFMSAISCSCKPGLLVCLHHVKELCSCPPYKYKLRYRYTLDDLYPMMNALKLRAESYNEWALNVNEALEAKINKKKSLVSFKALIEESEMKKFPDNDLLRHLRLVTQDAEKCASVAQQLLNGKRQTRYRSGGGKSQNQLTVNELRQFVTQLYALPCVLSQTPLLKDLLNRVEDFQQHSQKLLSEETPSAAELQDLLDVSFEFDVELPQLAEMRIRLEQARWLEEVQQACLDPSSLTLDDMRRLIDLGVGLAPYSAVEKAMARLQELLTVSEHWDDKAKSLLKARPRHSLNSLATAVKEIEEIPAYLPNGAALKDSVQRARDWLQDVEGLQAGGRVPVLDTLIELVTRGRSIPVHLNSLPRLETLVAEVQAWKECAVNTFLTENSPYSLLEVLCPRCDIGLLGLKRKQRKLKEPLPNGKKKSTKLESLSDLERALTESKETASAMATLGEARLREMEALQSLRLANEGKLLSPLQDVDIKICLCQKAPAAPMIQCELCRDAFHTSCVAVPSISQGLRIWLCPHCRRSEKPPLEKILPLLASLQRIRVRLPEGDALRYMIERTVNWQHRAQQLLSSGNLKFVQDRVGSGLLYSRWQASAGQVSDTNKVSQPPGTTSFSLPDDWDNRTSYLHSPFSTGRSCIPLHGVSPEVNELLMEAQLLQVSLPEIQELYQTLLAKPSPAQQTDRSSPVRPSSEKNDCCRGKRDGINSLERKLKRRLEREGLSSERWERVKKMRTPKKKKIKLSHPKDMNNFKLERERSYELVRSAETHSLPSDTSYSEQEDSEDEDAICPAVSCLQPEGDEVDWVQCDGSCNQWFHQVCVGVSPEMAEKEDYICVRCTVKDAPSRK
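Compound dilutions met 200 nM (final) KDM5BΔAP for 10 min at room temperature before substrate addition. The substrate mix held 12.5 µM H3K4me3 with cofactors 25 µM α-ketoglutarate and 50 µM Fe²⁺. NADH signal gain over 30 min defined activity.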
* hit, by the source's call; i = inactive; ? = inconclusive; nt = no result shown; + = active, no number; [ ] = remark or other dose. This is a sample that favours compounds with a hit; in the whole collection about 2.8% have one here. Unless noted, the call rests on the fitted dose curve; in most records, active means well fitted curve in the direction sought with a large enough effect; inconclusive means small, poorly fitted or top-dose-only effect, or another doubt; inactive means no such curve, though single readings can be large; an effect the other way counts as inactive or inconclusive.

SMILES	HEK293 viab	SNCA expr inhib	IP6K1 inh	KDM5B inh
CCC(O)CNc1ccc(-c2nc(COC)no2)cn1 (stereo unspecified)	13%	53%	5	32µM*
COCCN1C(=O)c2cccn2CC1CNC(=O)NCc1ccc(C)cc1 (stereo unspecified)	7%	28%	-11	i
COCCNc1nc(-c2ccccc2C(F)(F)F)nc2ccccc12	-20%	-1%	nt	nt
COc1ccc(CN2CCOC[C@H]2c2ncc(-c3ccc(S(C)(=O)=O)cc3)[nH]2)cc1	-4%[87.6 µM]	?	-1	35µM*
COc1cccc([C@H]2CN(C(=O)c3ccc4cc[nH]c4c3)C[C@@H]2N)c1	-18%	5%	-20	32µM*
CCOc1ccccc1NC(=O)N1CCCC(c2nc(C(C)C)no2)CCNC(=O)CC1 (stereo unspecified)	-3%	-7%	5	i
CC(=O)NC1(C)CCN(Cc2ccccc2-c2ccc3c(ccn3C)c2)C1 (stereo unspecified)	-4%[87.6 µM]	9%[87.6 µM]	-12	35µM*
CC(=O)Nc1cccc(-c2cc(C3=CCOCC3)c3cncn3c2)c1	14%[87.6 µM]	18%[87.6 µM]	7	40µM*
Cc1ccc(NC(=O)c2cc3n(n2)CC(c2ccc4c(c2)OCO4)OC3)cc1F (stereo unspecified)	-8%	-7%	0	22µM*
COc1cccc(NC(=O)CN(C)C(=O)C2CCN(c3ccc(C#N)cn3)CC2)c1	nt	nt	nt	i
COc1ccccc1-c1onc(C)c1C(=O)NCc1ccccc1C	13%	-1%	32	?
CC(C)CC(=O)OC[C@H]1O[C@@](COC(=O)CC(C)C)(O[C@H]2O[C@H](CO)[C@@H](O)[C@H](O)[C@H]2OC(=O)CC(C)C)[C@@H](OC(=O)CC(C)C)[C@@H]1O	-13%[23.9 µM]	nt	-1	nt
O=C(NCc1nc(-c2cccc(F)c2)c(-c2ccccn2)[nH]1)C1CCOC1 (stereo unspecified)	11%	-27%	-2	i
O=C(c1ccc2cc[nH]c2c1)N1C[C@@H](CO)[C@H](c2ccccn2)C1	2%	-3%	-2	?
CCCc1noc(-c2cccn3c(CNC(=O)Cc4ccccc4OC)nnc23)n1	1%	7%	8	i
COc1cccc(-c2cc(C(=O)N3CCCC3)c3ccccc3n2)c1	nt	nt	nt	i
O=C1Nc2ccc(-c3ccc4c(c3)OCO4)cc2C(=O)N2CCN(C(=O)c3cccs3)C[C@@H]12	-17%	-14%	-17	28µM*
COc1ccc(-c2nc(C3CC(=O)N(C4CCCCC4)C3)no2)c(C)c1 (stereo unspecified)	9%	7%	2	i
Cc1cc(=O)n(CC(=O)Nc2ccccc2C)c(-c2ccc(F)cc2)n1	-8%	-11%	5	i
O=C(c1nnn2cc(-c3ccccc3)[nH]c(=O)c12)N1CCCCCC1	-1%	80%	-9	?
CCc1noc(-c2cccn3c(CNC(=O)c4cc(F)ccc4F)nnc23)n1	8%	18%	8	28µM*
COC(=O)c1ccc(Oc2coc3cc(OS(C)(=O)=O)ccc3c2=O)cc1	nt	nt	nt	i
O=C(COc1ccc(F)cc1)NCCc1c[nH]c2ccccc12	nt	nt	nt	i
Cc1ccc2oc([C@H]3CCN(Cc4c[nH]c5ccccc45)C3)nc2c1	?	5%[87.6 µM]	5	13µM*
Cc1nc(N(C)C)ncc1C(=O)N1CCN(c2ccccc2C#N)CC1	-4%	16%	5	28µM*
SMILES	HEK293 viab	SNCA expr inhib	IP6K1 inh	KDM5B inh
CN(C)Cc1nnc(C2CC(NC(=O)c3ccn(C)c(=O)c3)C2)n1C (stereo unspecified)	-2%	8%	6	32µM*
COc1ccc(C(=O)Nc2nc3c(s2)C[C@@H]2[C@](C)(CO)[C@H](O)CC[C@@]2(C)[C@@H]3CC(=O)N2CCC(C)CC2)cc1	?	-34%	-8	28µM*
CCn1c(C2CCCN(Cc3c(C(=O)O)[nH]c4ccc(C)cc34)C2)n[nH]c1=O (stereo unspecified)	8%	9%	16	28µM*
CC(C)c1noc([C@@H]2C[C@@H](O)CN2Cc2ccc(N(C)C)cc2)n1	5%[87.6 µM]	-2%[87.6 µM]	-6	i
Cc1ccccc1NC(=O)N1CCc2c(c3cc(F)ccc3n2C)C1	4%	-6%	-10	28µM*
C#CCNC(=O)C[C@@H]1c2nc(NC(=O)C(C)(C)C)sc2C[C@@H]2[C@](C)(CO)[C@H](O)CC[C@]21C	-1%	-13%	-6	i
O=C(Cc1ccc(F)cc1)NC1CCN(c2nc3ncccc3o2)CC1	-5%[87.6 µM]	-17%[87.6 µM]	-6	28µM*
CN1CCOc2c(C(=O)NCc3cccnc3)cc(-c3ccccc3O)cc21	-16%[87.6 µM]	-15%[87.6 µM]	-18	32µM*
Cc1ccc(-c2cc3c(ccn3Cc3cccnc3)c(C3=CCOCC3)n2)cn1	-2%[87.6 µM]	-8%[87.6 µM]	-9	35µM*
Cc1cccc(N2CCN(C(=O)c3cnc4c(C)cccn4c3=O)CC2C)c1 (stereo unspecified)	1%	-6%	18	i
CO[C@H]1C=CC=C(C)C(=O)NC2=CC(=O)C(NCCN(C)C)=C(C[C@@H](C)C[C@H](OC)[C@@H](O)[C@@H](C)C=C(C)[C@@H]1OC(N)=O)C2=O	?	0.054µM*	nt	nt
O=[S+]1([O-])c2cccnc2OC(Cn2cccc2)CN1CCC1=CCCCC1 (stereo unspecified)	nt	nt	-1	nt
COc1ccc(-c2ccc3c(c2)C(=O)N2CC[C@H](NC(=O)C4CCCC4)[C@H]2C(=O)N3)c(OC)c1	-1%	-16%	5	32µM*
CC1(CCCCc2ccccc2)COc2ccc(C(=O)NCCc3cnc[nH]3)cc2N1 (stereo unspecified)	16%[87.6 µM]	-22%[87.6 µM]	-4	32µM*
c1ccc(CN2CCn3c(nnc3C3CCCNC3)C2)cc1 (stereo unspecified)	-1%	-27%	6	i
Cc1ccc(C(=O)NC(CN(C)C)c2ccccc2)cc1F (stereo unspecified)	nt	nt	nt	i
O=C(c1ccc(Cl)cc1)N1CC2(CCCN2CC2CCCCC2)Cc2ccccc21 (stereo unspecified)	3%	-6%	3	56µM*
COc1ccc(NC(=O)C2CN(S(C)(=O)=O)CC23CCCCC3)cc1 (stereo unspecified)	3%	2%	10	i
COCCC(=O)N1CCNc2cnc(Nc3cccc(C(F)(F)F)c3)nc2C1	-3%[87.6 µM]	27%[87.6 µM]	-10	?
C#CCNC(=O)c1nc(-c2ccc([S+](C)(=O)[O-])cc2)c2cnccn12	21%	-2%	-4	+
Cc1ccc(NC(=O)c2cc3n(n2)CC(c2ccc(Cl)cc2)OC3)cc1F (stereo unspecified)	3%	-17%	26	28µM*
O=C(N[C@H](Cc1ccccn1)C1CC(O)C1)c1n[nH]c2c1CCCC2 (stereo partly specified)	-1%	-16%	13	i
O=C1c2cc(N3CCOCC3)nc(-c3cccnc3)c2CN1c1ccccc1	-4%[87.6 µM]	8%[87.6 µM]	7	40µM*
Cc1cccc(-c2nocc2CCC(=O)NC2CCN(Cc3ccccc3)CC2)c1	5%	117%	13	i
COc1cc(F)ccc1-c1cc2c(ccn2C)c(C(=O)NCc2cccnc2)n1	-18%[87.6 µM]	10%[87.6 µM]	-1	40µM*
COC(=O)CO[C@@H]1CO[C@H]2[C@@H]1OC[C@@H]2NC(=S)Nc1cc(C)cc(C)c1	7%[87.6 µM]	16%[87.6 µM]	24	28µM*
CN1Cc2cccn2CC1CNC(=O)Nc1ccccc1 (stereo unspecified)	7%	9%	13	i
